NCOA3 inh = human NCOA3 inhibition. 360,000 compounds, 0.17% hits. HEK293 GAL4-SRC3 luciferase reporter, luminescence. inhibition, % at 3.6 µM. AID 588352;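 active = inhibition above a per-campaign cutoff, the mean of all compounds plus 3 SD, cut at about 60% in these data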;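 note: 0% = DMSO-treated cells and 100% = gossypol-treated cells at 36 µM; higher means less SRC3-driven luciferase light from the GAL4 reporter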
SRC1 inh = inhibits human SRC1 coactivator; Q15788; HEK293 GAL4-SRC1 luciferase reporter, luminescence; inhibition, % at 3.6 µM; 360,000 compounds, 0.12% hits; AID 588354;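 active = inhibition above the campaign mean plus 3 SD, with each screening campaign given its own cutoff, cut at about 60% in these data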;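 note: 0% = DMSO treated cells and 100% = gossypol at 36 µM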
LRH-1 inv ag = suppresses constitutive activity of human LRH-1 | HEK293T StAR-luciferase reporter, LRH-1 transfected, 24 h | O00482 | inhibition, % at 3.6 µM | 360,000 compounds, 0.13% hits;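 active = inhibition above the mean inhibition of all tested compounds plus 3 SD, cut at about 73% in these data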;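 note: 0% = DMSO wells and 100% = reporter-only cells lacking LRH-1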
Target sequence (O00482 whole entry, looked up): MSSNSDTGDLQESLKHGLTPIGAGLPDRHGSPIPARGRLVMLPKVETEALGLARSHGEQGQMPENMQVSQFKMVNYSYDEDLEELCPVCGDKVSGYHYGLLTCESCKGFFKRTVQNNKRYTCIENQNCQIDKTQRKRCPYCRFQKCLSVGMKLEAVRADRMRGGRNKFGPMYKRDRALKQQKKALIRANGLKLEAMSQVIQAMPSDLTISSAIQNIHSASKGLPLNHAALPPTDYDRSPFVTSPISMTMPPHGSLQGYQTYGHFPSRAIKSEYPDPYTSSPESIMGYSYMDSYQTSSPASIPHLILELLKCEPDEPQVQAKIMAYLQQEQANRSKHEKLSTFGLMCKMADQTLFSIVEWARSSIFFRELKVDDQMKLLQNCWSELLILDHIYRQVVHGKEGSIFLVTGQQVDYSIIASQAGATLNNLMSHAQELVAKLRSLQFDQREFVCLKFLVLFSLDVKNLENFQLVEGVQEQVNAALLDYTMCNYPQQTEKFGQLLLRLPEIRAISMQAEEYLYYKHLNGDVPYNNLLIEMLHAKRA
GalR3 antagonist = human GalR3 antagonism; O60755; inhibition, % at 3 µM; HEK293 GalR3-CNG cAMP membrane potential fluorescence; galR3 body fused to GalR1 C-terminus; 360,000 compounds, 0.44% hits; AID 651719;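 active = inhibition above the screen-wide average plus 3 SD, cut at about 13% in these data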;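 note: forskolin and galanin both at EC90 stimulate the cells; cAMP rise reported by CNG channel membrane potential dye signal; 0% = forskolin plus galanin with DMSO and 100% = forskolin alone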
NCOA2 inhibitor = human SRC2 (NCOA2) inhibition | inhibition, % at 9 µM | HEK293 GAL4-SRC2 luciferase reporter, luminescence | 370,000 compounds, 0.17% hits | AID 651957 | Q15596;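 active = inhibition above the mean inhibition of all tested compounds plus 3 SD, set per campaign, cut at about 52% in these data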;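 note: 0% = DMSO treated cells and 100% = cells given Gossypol at 36 µM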
COUP-TFII inh = inhibitors of human COUP-TFII (NR2F2) | 370,000 compounds, 0.7% hits | P24468 | inhibition, % at 8.6 µM | HEK293T NGFI-A luciferase reporter, luminescence;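 active = inhibition above a per-plate cutoff, mean inhibition of test wells between control levels plus 3 SD, cut at about 38% in these data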;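 note: cells cotransfected with COUP-TFII expression vector driving the NGFI-A reporter; 0% = median of COUP-TF2 test wells and 100% = reporter-only cells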
Gal4-VP16 ctr = counter-screen for COUP-TFII antagonists: inhibitors of VP16 | shares compounds with COUP-TFII inh | HEK293 Gal4-VP16 luciferase reporter, luminescence | inhibition, % at 8.5 µM | 2,500 compounds, 25% hits | AID 687007; in the data active = inhibition above about 13%
COUP-TFII conf = confirmation of human COUP-TFII (NR2F2) inhibitors | shares compounds with COUP-TFII inh | HEK293 NGFI-A luciferase reporter, luminescence | inhibition, % at 8.5 µM | 2,500 compounds, 45% hits;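 active = mean inhibition over three repeats above a set limit taken from the earlier primary screen, cut at about 38% in these data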;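 note: 100% = cells given the luciferase reporter alone without the COUP-TF2 vector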
The depositor's hits bear a star; i = inactive; nt = no result given; ! = not active in a repeat. Shown are actives, neighbours in structure and some others; about 1.1% of the full set was active somewhere.

SMILES	NCOA3 inh	SRC1 inh	LRH-1 inv ag	GalR3 antagonist	NCOA2 inhibitor	COUP-TFII inh	Gal4-VP16 ctr	COUP-TFII conf
Nc1cc(S(=O)(=O)c2ccc(N3CCCCC3)c(N)c2)ccc1N1CCCCC1	2	0	1	-9	1	43*	5	22
COC(=O)c1ccc(NC(=O)c2nc(S(=O)(=O)Cc3cccc(C)c3)ncc2Cl)cc1	-58	-81	11	-4	60*	40*	46*	15
CN1[C@H](Cc2ccccc2)COc2cc(N3CCCC3)ccc2S1(=O)=O	nt	nt	nt	nt	0	55*	4	9
NS(=O)(=O)c1ccc(CCNC(=O)CN2C(=O)COc3ccc(S(=O)(=O)N4CCCC4)cc32)cc1	16	-5	-14	-5	13	20	nt	nt
CCCc1cc(=O)oc2c3c(cc(OCC(=O)N[C@@H](C)C(=O)O)c12)OC(C)(C)CC3	-2	-2	5	-11	-12	-14	nt	nt
Cc1cc(NC2CCCCC2)nc(NCc2ccccc2)n1	33	17	5	-6	-22	52*	-2	19
COc1cc(CNCc2ccc(OC)cc2OC)cc(OC)c1	-6	0	6	-11	-6	-4	nt	nt
CC(=O)N1c2ccc(S(=O)(=O)N3CCC(C(=O)N4CCN(c5cc(Cl)ccc5C)CC4)CC3)cc2CC1C (stereo not drawn)	15	-31	2	-6	17	43*	5	19
CCOc1ccc(-c2nnc3n2N=C(c2ccc(OC)cc2)CS3)cc1	4	6	-5	1	-11	11	nt	nt
Cc1ccnc(OC(C(=O)O)C(OCc2ccccc2)(c2ccccc2)c2ccc(C(F)(F)F)cc2)n1 (stereo not drawn)	35	8	19	-2	-30	47*	6	14
COc1ccc(CCC(=O)Nc2ccc(C)c(S(=O)(=O)N(C)C)c2)cc1OC	17	13	29	-3	21	41*	1	15
COC(=O)C1=C(C)N(Cc2ccccc2C(F)(F)F)C(=NCc2cc(OC)c(OC)c(OC)c2)NC1c1ccc(Cl)cc1 (stereo not drawn)	nt	nt	nt	-3	0	41*	-10	-1
Cc1ccc(S(=O)(=O)N2CCC(=O)N(CCOCc3ccc(C(F)(F)F)cc3)CC2)cc1	11	11	18	9	14	51*	0	38*
O=C(Nc1cccc(-c2ccc(N3CCCCC3)nn2)c1)C(F)(F)F	-60	-36	-58	-6	14	20	nt	nt
O=C(Cn1cnc2ccccc2c1=O)Nc1ccc2c(c1)OCO2	-43	-54	-30	-3	-24	-25	nt	nt
CC(Oc1ccc(Cl)cc1)C(=O)/C=C/N(C)C (stereo not drawn)	-8	11	4	-5	-16	6	nt	nt
Brc1ccc(-c2ccccc2)cc1	5	2	-4	-2	-13	3	nt	nt
COc1ccc(S(=O)(=O)N2CCCCC2)cc1NC(=O)CNc1ccccc1N1CCCC1=O	-2	1	-2	-8	-37	3	nt	nt
CCCCNC1=NCCS1	20	15	1	-5	-6	-1	nt	nt
CCN(CC)S(=O)(=O)c1cc(NC(=O)c2ccc3c(c2)NC(=O)C(C)S3)ccc1C (stereo not drawn)	17	-7	18	-1	36	61*	9	47*
CCCc1cc(CCC)n2nc(N)nc2n1	0	-11	20	-2	17	9	nt	nt
O=C(Nc1nc2c(s1)CCCC2)c1ccc(S(=O)(=O)N2CCCc3ccccc32)cc1	22	3	14	-3	15	50*	-8	31
CC1=CC(=O)C(C(C)C)=C/C1=N\OS(=O)(=O)c1ccc(F)cc1	nt	nt	nt	nt	nt	92*	29*	15
COc1ccc([C@H]2CC(=O)C=C(c3ccc(C(F)(F)F)c(C(F)(F)F)c3)C2)cc1OC	-1	-2	-9	-5	10	5	nt	nt
N#Cc1ccccc1N1CCN(C(=O)C2CCN(c3ncnc4c3sc3cccc(F)c34)CC2)CC1	nt	nt	nt	nt	13	58*	-8	28
SMILES	NCOA3 inh	SRC1 inh	LRH-1 inv ag	GalR3 antagonist	NCOA2 inhibitor	COUP-TFII inh	Gal4-VP16 ctr	COUP-TFII conf
CCN(CC)S(=O)(=O)c1cc(C(=O)Nc2ccncc2)ccc1Cl	7	11	16	-4	24	64*	-13	25
Cn1nnnc1SCc1nc2scc(-c3ccc(Cl)cc3)c2c(=O)[nH]1	10	14	18	-6	-4	46*	-9	15
COc1ccc2cc3c(N)nn(C(=O)c4ccccc4[N+](=O)[O-])c3nc2c1	57	49	50	0	37	43*	15*	31
CC(C)S(=O)(=O)c1csc(C(=O)NN)c1Cl	8	2	-1	-1	5	1	nt	nt
CCCC(CCC)=NNc1ccc(S(=O)(=O)Nc2ccccc2OC)cc1[N+](=O)[O-]	15	-2	-6	0	9	-10	nt	nt
Nc1ccc2c(c1)C(=O)C(=O)c1ccccc1-2	93*	85*	105*	1	94*	102*	97*	110*
Cc1sc2ncnc(N3CCN(c4ncccn4)CC3)c2c1C	11	-3	1	1	6	-4	nt	nt
O=C(CN1C(=O)NC2(CCCCC2)C1=O)Nc1ccc(Cl)c(S(=O)(=O)N2CCOCC2)c1	6	-36	10	0	9	-1	nt	nt
CC1=CC(=C2C(=O)c3ccccc3C2=O)C=C(C)N1C	-34	-36	-47	-8	-42	-22	nt	nt
O=C(NCc1ccc(F)cc1)C1CCN(S(=O)(=O)N2CCC3(CC2)OCCO3)CC1	6	-10	-21	-1	6	-6	nt	nt
CCCCCN1C=CC(=C2C(=O)c3ccccc3C2=O)C=C1	61	53	24	-2	83*	70*	48*	73*
NC(=O)[C@H]1CC2(CC(c3cccc(NC(=O)COc4ccc(Cl)cc4)c3)=NO2)CN1C(=O)Cc1ccc([N+](=O)[O-])cc1 (stereo partly drawn)	27	28	42	-8	11	74*	-6	66*
O=C(Nc1ccc(F)c(F)c1)c1ccc(F)c(S(=O)(=O)N2CCC3(CC2)OCCO3)c1	16	13	5	-9	2	39*	-4	18
Cc1nc2ccccc2c2oc(C(=O)N3CCC(N4CCCCC4)CC3)cc12	6	9	-79	nt	nt	nt	nt	nt
Nc1nc2cc3c(cc2cc1C(=O)NCCc1c[nH]c2ccccc12)OCO3	nt	nt	nt	4	14	66*	-2	52*

From PubChem BioAssay
